Source: PubChem BioAssay (NCI)
Where “and” joins values, the source holds several entries; their conditions need not be identical. Identical values can stand only once. This is part of a sample that, as a whole, favours compounds with a hit. Of some 79,000 tested, about 15% had one in any assay. A number with no mark means an inactive call. Calls of active or inactive are those of the source. No stated cut-off is given here; in the data, active means growth inhibition above about 70%; inactive means the rest.

Legend:
[1] = NCI Yeast Anticancer Drug Screen. Data for the rad50 strain (AID 155);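 further: 0% = growth of vehicle-only cultures of the same strain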; details: S. cerevisiae rad50 strain growth inhibition, stronger effect = higher value
How it was run: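 A DNA repair-deficient yeast mutant serves as the test organism; compound-induced growth inhibition is calculated against vehicle-treated cells.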

[2] = NCI Yeast Anticancer Drug Screen. Data for the mec2-1 strain (AID 157); details: S. cerevisiae mec2-1 strain, stronger effect = higher value
How it was run: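 Strain: mec2-1 (DNA repair/cell cycle alteration). Compound exposure, then growth measured; inhibition expressed relative to vehicle.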

[3] = NCI Yeast Anticancer Drug Screen. Data for the sgs1 mgt1 strain (AID 161);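 further: 0% = growth of cultures given vehicle only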; details: S. cerevisiae sgs1 mgt1 strain, stronger effect = higher value
How it was run: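 Read-out: growth inhibition vs vehicle controls. Cells: mutant yeast strain deficient in DNA damage repair.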

[4] = NCI Yeast Anticancer Drug Screen. Data for the cln2 rad14 strain (AID 165);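 further: 0% = growth equal to vehicle treated cultures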; details: S. cerevisiae cln2 rad14 strain, stronger effect = higher value
How it was run: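 Compounds are applied to the cln2 rad14 yeast strain, and growth is then compared with that of vehicle-treated cultures to give inhibition.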

[5] = NCI Yeast Anticancer Drug Screen. Data for the bub3 strain (AID 167); details: S. cerevisiae bub3 mutant strain, stronger effect = higher value
How it was run: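 Inhibition values come from growth of compound-treated mutant yeast normalised to vehicle-treated controls.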

[6] = NCI Yeast Anticancer Drug Screen. Data for the mlh1 rad18 strain (AID 175); details: S. cerevisiae mlh1 rad18 strain growth inhibition, stronger effect = higher value
How it was run: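 Read-out is yeast growth inhibition, calculated against vehicle-only controls. The compound was applied to a strain engineered with DNA damage repair alterations.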

[7] = at 5.0 µM (retest, dose inferred, filed as 0.5)
[8] = at 50.0 µM (retest, dose inferred, filed as 5.0)

SMILES: [Cl][Pt+2][Cl].[NH-]C(c1ccccc1)C([NH-])c1ccccc1 (configuration not stated)
- growth inhibition [1, 7]: -11%
- growth inhibition [1, 8]: 10%
- growth inhibition ([1]; at 50.0 µM): -22.9% and 11%
- growth inhibition [2, 7]: 2%
- growth inhibition [2, 8]: -8%
- growth inhibition ([2]; at 50.0 µM): -21.4% and 0.25%
- growth inhibition [3, 7]: -10%
- growth inhibition [3, 8]: 9%
- growth inhibition ([3]; at 50.0 µM): 19% and 2.15%
- growth inhibition [4, 7]: -23%
- growth inhibition [4, 8]: -10%
- growth inhibition ([4]; at 50.0 µM): 18.6% and 21.9%
- growth inhibition [5, 7]: -9%
- growth inhibition [5, 8]: 4%
- growth inhibition ([5]; at 50.0 µM): -2.7% and -2.2%
- growth inhibition [6, 7]: -6%
- growth inhibition [6, 8]: 2%
- growth inhibition ([6]; at 50.0 µM): -17.6% and 29.3%

SMILES: Cc1cc(C)c(O)c(C)c1.[Hg]
- growth inhibition [1, 7]: 99% (active)
- growth inhibition [1, 8]: 98% (active)
- growth inhibition ([1]; at 50.0 µM): 99.5% (active)
- growth inhibition [2, 7]: 99% (active)
- growth inhibition [2, 8]: 99% (active)
- growth inhibition ([2]; at 50.0 µM): 99.5% (active)
- growth inhibition [3, 7]: 99% (active)
- growth inhibition [3, 8]: 99% (active)
- growth inhibition ([3]; at 50.0 µM): 99.5% (active)
- growth inhibition [4, 7]: 99% (active)
- growth inhibition [4, 8]: 99% (active)
- growth inhibition ([4]; at 50.0 µM): 99.4% (active)
- growth inhibition [5, 7]: 98% (active)
- growth inhibition [5, 8]: 99% (active)
- growth inhibition ([5]; at 50.0 µM): 99.3% (active)
- growth inhibition [6, 7]: 98% (active)
- growth inhibition [6, 8]: 98% (active)
- growth inhibition ([6]; at 50.0 µM): 99.5% (active)

SMILES: [Cl][Sn]([c]1ccccc1)[c]1ccccc1
- growth inhibition [1, 7]: 41%
- growth inhibition [1, 8]: 93% (active)
- growth inhibition ([1]; at 50.0 µM): 80.8% (active)
- growth inhibition [2, 7]: 30%
- growth inhibition [2, 8]: 96% (active)
- growth inhibition ([2]; at 50.0 µM): 85.8% (active)
- growth inhibition [3, 7]: 56%
- growth inhibition [3, 8]: 99% (active)
- growth inhibition ([3]; at 50.0 µM): 89% (active)
- growth inhibition [4, 7]: 34%
- growth inhibition [4, 8]: 97% (active)
- growth inhibition ([4]; at 50.0 µM): 54.2%
- growth inhibition [5, 7]: 57%
- growth inhibition [5, 8]: 98% (active)
- growth inhibition ([5]; at 50.0 µM): 87.8% (active)
- growth inhibition [6, 7]: 30%
- growth inhibition [6, 8]: 90% (active)
- growth inhibition ([6]; at 50.0 µM): 83.5% (active)

SMILES: CCOC(=O)C(/N=N\c1nn[nH]n1)/N=N/c1ncn[nH]1 (configuration not stated)
- growth inhibition [1, 7]: -7%
- growth inhibition [1, 8]: -8%
- growth inhibition ([1]; at 50.0 µM): 97.7% (active)
- growth inhibition [2, 7]: -28%
- growth inhibition [2, 8]: -6%
- growth inhibition ([2]; at 50.0 µM): 99.5% (active)
- growth inhibition [3, 7]: -6%
- growth inhibition [3, 8]: -1%
- growth inhibition ([3]; at 50.0 µM): 73.2% (active)
- growth inhibition [4, 7]: -2%
- growth inhibition [4, 8]: -10%
- growth inhibition ([4]; at 50.0 µM): 93.2% (active)
- growth inhibition [5, 7]: -6%
- growth inhibition [5, 8]: -3%
- growth inhibition ([5]; at 50.0 µM): 98.8% (active)
- growth inhibition [6, 7]: -7%
- growth inhibition [6, 8]: -5%
- growth inhibition ([6]; at 50.0 µM): 99.2% (active)

SMILES: CCC[CH2][Sn]1([CH2]CCC)[O]C(=O)c2cccc(C)c2[O]1
- growth inhibition [1, 7]: 86% (active)
- growth inhibition [1, 8]: 96% (active)
- growth inhibition ([1]; at 50.0 µM): 96.7% (active)
- growth inhibition [2, 7]: 89% (active)
- growth inhibition [2, 8]: 98% (active)
- growth inhibition ([2]; at 50.0 µM): 97.7% (active)
- growth inhibition [3, 7]: 88% (active)
- growth inhibition [3, 8]: 94% (active)
- growth inhibition ([3]; at 50.0 µM): 96.3% (active)
- growth inhibition [4, 7]: 86% (active)
- growth inhibition [4, 8]: 97% (active)
- growth inhibition ([4]; at 50.0 µM): 93.3% (active)
- growth inhibition [5, 7]: 88% (active)
- growth inhibition [5, 8]: 97% (active)
- growth inhibition ([5]; at 50.0 µM): 95.9% (active)
- growth inhibition [6, 7]: 87% (active)
- growth inhibition [6, 8]: 95% (active)
- growth inhibition ([6]; at 50.0 µM): 98.2% (active)

SMILES: COC(=O)C1=C(O)C(C(=O)OC)[C@]2(O)[C@@H](C(=O)OC)[C@H]1C[C@@H](c1ccccc1)[C@@H]2C(=O)OC (some centres not stated)
- growth inhibition [1, 7]: 4%
- growth inhibition [1, 8]: 98% (active)
- growth inhibition ([1]; at 50.0 µM): 97.7% (active)
- growth inhibition [2, 7]: 3%
- growth inhibition [2, 8]: 97% (active)
- growth inhibition ([2]; at 50.0 µM): 98.3% (active)
- growth inhibition [3, 7]: 10%
- growth inhibition [3, 8]: 97% (active)
- growth inhibition ([3]; at 50.0 µM): 98.3% (active)
- growth inhibition [4, 7]: 11%
- growth inhibition [4, 8]: 92% (active)
- growth inhibition ([4]; at 50.0 µM): 84.3% (active)
- growth inhibition [5, 7]: 3%
- growth inhibition [5, 8]: 97% (active)
- growth inhibition ([5]; at 50.0 µM): 98.2% (active)
- growth inhibition [6, 7]: 10%
- growth inhibition [6, 8]: 98% (active)
- growth inhibition ([6]; at 50.0 µM): 98.6% (active)

SMILES: CCCCCOC(=O)CCl
- growth inhibition [1, 7]: 8%
- growth inhibition [1, 8]: 69%
- growth inhibition ([1]; at 50.0 µM): 54.7%
- growth inhibition [2, 7]: 1%
- growth inhibition [2, 8]: 16%
- growth inhibition ([2]; at 50.0 µM): 1.75%
- growth inhibition [3, 7]: 4%
- growth inhibition [3, 8]: 40%
- growth inhibition ([3]; at 50.0 µM): 32.2%
- growth inhibition [4, 7]: 1%
- growth inhibition [4, 8]: 8%
- growth inhibition ([4]; at 50.0 µM): 16.5%
- growth inhibition [5, 7]: 0%
- growth inhibition [5, 8]: -5%
- growth inhibition ([5]; at 50.0 µM): -27.6%
- growth inhibition [6, 7]: 11%
- growth inhibition [6, 8]: 32%
- growth inhibition ([6]; at 50.0 µM): 19.4%

SMILES: CC[C@H](C)c1occ2c(O)c(C(=O)O)c(=O)cc-2c1C
- growth inhibition [1, 7]: 56%
- growth inhibition [1, 8]: 98% (active)
- growth inhibition ([1]; at 50.0 µM): 24.5%
- growth inhibition [2, 7]: 71% (active)
- growth inhibition [2, 8]: 99% (active)
- growth inhibition ([2]; at 50.0 µM): -2.7%
- growth inhibition [3, 7]: 99% (active)
- growth inhibition [3, 8]: 99% (active)
- growth inhibition ([3]; at 50.0 µM): 12.2%
- growth inhibition [4, 7]: 31%
- growth inhibition [4, 8]: 99% (active)
- growth inhibition ([4]; at 50.0 µM): 3.2%
- growth inhibition [5, 7]: 74% (active)
- growth inhibition [5, 8]: 99% (active)
- growth inhibition ([5]; at 50.0 µM): 12.2%
- growth inhibition [6, 7]: 88% (active)
- growth inhibition [6, 8]: 98% (active)
- growth inhibition ([6]; at 50.0 µM): 81.2% (active)

SMILES: O=[N+]([O-])C(Br)CO (configuration not stated)
- growth inhibition [1, 7]: 2%
- growth inhibition [1, 8]: 91% (active)
- growth inhibition ([1]; at 50.0 µM): 76% (active)
- growth inhibition [2, 7]: 2%
- growth inhibition [2, 8]: 99% (active)
- growth inhibition ([2]; at 50.0 µM): 89% (active)
- growth inhibition [3, 7]: 3%
- growth inhibition [3, 8]: 94% (active)
- growth inhibition ([3]; at 50.0 µM): 79% (active)
- growth inhibition [4, 7]: 9%
- growth inhibition [4, 8]: 95% (active)
- growth inhibition ([4]; at 50.0 µM): 84.8% (active)
- growth inhibition [5, 7]: 7%
- growth inhibition [5, 8]: 99% (active)
- growth inhibition ([5]; at 50.0 µM): 94% (active)
- growth inhibition [6, 7]: 4%
- growth inhibition [6, 8]: 97% (active)
- growth inhibition ([6]; at 50.0 µM): 88.1% (active)
